# Results from PubChem BioAssay AID1159580 (chemical genetic matrix, 2015).
# Screen size: about 5,500 compounds; about 2,000 (36%) were called active. About 18% were inconclusive and are not listed. This is one part of the list. Values without a mark were called inactive. Cut-off read from the data, not from the text of the source: active = normalized growth mostly below about 0.91 (no sharp cut-off); inconclusive = no clear call, values can overlap the other calls; inactive = mostly above about 0.92.
# Assay: chemical genetic growth profiling, strain panel (AID 1159580);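 note: tested at 20 µM; growth read once vehicle control cultures reached saturation at 30 °C; 1 = growth at the plate median or of vehicle wells; lower values mean less growth of the strain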
# Details: growth OD
# [1] = S. cerevisiae deletion strains, locus YDL101C, strain DUN1, stronger effect = lower value
# [2] = S. cerevisiae deletion strains, locus YHR030C, strain SLT2, stronger effect = lower value
compound,measurement,setting,value
O=C(Nc1cc(Cl)cc(Cl)c1)c1cc(Br)ccc1O,normalized growth,"S. cerevisiae deletion strains, locus YAR019C, strain CDC15, stronger effect = lower value",0.944
same,normalized growth,"S. cerevisiae deletion strains, locus YBL105C, strain PKC1, stronger effect = lower value",0.958
same,normalized growth,"S. cerevisiae deletion strains, locus YBR135W, strain CKS1, stronger effect = lower value",0.946
same,normalized growth,"S. cerevisiae deletion strains, locus YBR136W, strain MEC1, stronger effect = lower value",0.949
same,normalized growth,"S. cerevisiae deletion strains, locus YBR160W, strain CDC28, stronger effect = lower value",0.955
same,normalized growth,"S. cerevisiae deletion strains, locus YDL017W, strain CDC7, stronger effect = lower value",0.942
same,normalized growth,"S. cerevisiae deletion strains, locus YDL028C, strain MPS1, stronger effect = lower value",0.955
same,normalized growth,[1],0.985
same,normalized growth,"S. cerevisiae deletion strains, locus YDL108W, strain KIN28, stronger effect = lower value",0.953
same,normalized growth,"S. cerevisiae deletion strains, locus YDL132W, strain cdc53, stronger effect = lower value",0.933
same,normalized growth,"S. cerevisiae deletion strains, locus YDL214C, strain PRR2, stronger effect = lower value",0.849
same,normalized growth,"S. cerevisiae deletion strains, locus YDR052C, strain DBF4, stronger effect = lower value",0.925
same,normalized growth,"S. cerevisiae deletion strains, locus YDR054C, strain cdc34, stronger effect = lower value",0.939
same,normalized growth,"S. cerevisiae deletion strains, locus YDR226W, strain ADK1, stronger effect = lower value",0.935
same,normalized growth,"S. cerevisiae deletion strains, locus YDR477W, strain SNF1, stronger effect = lower value",0.872
same,normalized growth,"S. cerevisiae deletion strains, locus YER123W, strain YCK3, stronger effect = lower value",0.774
same,normalized growth,"S. cerevisiae deletion strains, locus YER133W, strain GLC7, stronger effect = lower value",0.831
same,normalized growth,"S. cerevisiae deletion strains, locus YFL009W, strain cdc4, stronger effect = lower value",0.936
same,normalized growth,"S. cerevisiae deletion strains, locus YFL029C, strain CAK1, stronger effect = lower value",0.942
same,normalized growth,"S. cerevisiae deletion strains, locus YFR003C, strain YPI1, stronger effect = lower value",0.949
same,normalized growth,"S. cerevisiae deletion strains, locus YFR019W, strain FAB1, stronger effect = lower value",0.91
same,normalized growth,"S. cerevisiae deletion strains, locus YFR028C, strain CDC14, stronger effect = lower value",0.94
same,normalized growth,"S. cerevisiae deletion strains, locus YGR040W, strain KSS1, stronger effect = lower value",0.888
same,normalized growth,"S. cerevisiae deletion strains, locus YGR052W, strain FMP48, stronger effect = lower value",0.847
same,normalized growth,"S. cerevisiae deletion strains, locus YGR092W, strain DBF2, stronger effect = lower value",0.405 (active)
same,normalized growth,[2],0.816 (active)
same,normalized growth,"S. cerevisiae deletion strains, locus YHR079C, strain IRE1, stronger effect = lower value",0.68
same,normalized growth,"S. cerevisiae deletion strains, locus YHR082C, strain KSP1, stronger effect = lower value",0.964
same,normalized growth,"S. cerevisiae deletion strains, locus YHR205W, strain SCH9, stronger effect = lower value",0.656
same,normalized growth,"S. cerevisiae deletion strains, locus YIL147C, strain SLN1, stronger effect = lower value",0.945
same,normalized growth,"S. cerevisiae deletion strains, locus YJL095W, strain BCK1, stronger effect = lower value",0.76
same,normalized growth,"S. cerevisiae deletion strains, locus YJL128C, strain PBS2, stronger effect = lower value",0.959
same,normalized growth,"S. cerevisiae deletion strains, locus YJL157C, strain FAR1, stronger effect = lower value",0.698 (active)
same,normalized growth,"S. cerevisiae deletion strains, locus YJR016C, strain ILV3, stronger effect = lower value",0.944
same,normalized growth,"S. cerevisiae deletion strains, locus YJR066W, strain TOR1 (second series), stronger effect = lower value",0.774
same,normalized growth,"S. cerevisiae deletion strains, locus YJR066W, strain TOR1, stronger effect = lower value",0.792
same,normalized growth,"S. cerevisiae deletion strains, locus YKL048C, strain ELM1, stronger effect = lower value",0.848
same,normalized growth,"S. cerevisiae deletion strains, locus YKL067W, strain YNK1, stronger effect = lower value",0.799
same,normalized growth,"S. cerevisiae deletion strains, locus YKL101W, strain HSL1, stronger effect = lower value",0.853
same,normalized growth,"S. cerevisiae deletion strains, locus YKL193C, strain SDS22, stronger effect = lower value",0.936
same,normalized growth,"S. cerevisiae deletion strains, locus YKL203C, strain TOR2, stronger effect = lower value",0.86
same,normalized growth,"S. cerevisiae deletion strains, locus YLR113W, strain HOG1, stronger effect = lower value",0.892
same,normalized growth,"S. cerevisiae deletion strains, locus YLR133W, strain CKI1, stronger effect = lower value",0.821
same,normalized growth,"S. cerevisiae deletion strains, locus YLR403W, strain SFP1, stronger effect = lower value",0.747
same,normalized growth,"S. cerevisiae deletion strains, locus YML070W, strain DAK1, stronger effect = lower value",0.872
same,normalized growth,"S. cerevisiae deletion strains, locus YMR001C, strain CDC5, stronger effect = lower value",0.941
same,normalized growth,"S. cerevisiae deletion strains, locus YMR205C, strain PFK2 (second series), stronger effect = lower value",0.858
same,normalized growth,"S. cerevisiae deletion strains, locus YMR277W, strain FCP1, stronger effect = lower value",0.945
same,normalized growth,"S. cerevisiae deletion strains, locus YNL006W, strain LST8, stronger effect = lower value",0.938
same,normalized growth,"S. cerevisiae deletion strains, locus YNL020C, strain ARK1, stronger effect = lower value",0.738
same,normalized growth,"S. cerevisiae deletion strains, locus YNL161W, strain CBK1, stronger effect = lower value",0.947
same,normalized growth,"S. cerevisiae deletion strains, locus YNL183C, strain NPR1, stronger effect = lower value",0.917
same,normalized growth,"S. cerevisiae deletion strains, locus YNL207W, strain RIO2, stronger effect = lower value",0.955
same,normalized growth,"S. cerevisiae deletion strains, locus YNL222W, strain SSU72, stronger effect = lower value",0.949
same,normalized growth,"S. cerevisiae deletion strains, locus YNL307C, strain MCK1 (second series), stronger effect = lower value",0.703
same,normalized growth,"S. cerevisiae deletion strains, locus YOL078W, strain AVO1, stronger effect = lower value",0.952
same,normalized growth,"S. cerevisiae deletion strains, locus YOL136C, strain PFK27, stronger effect = lower value",0.767
same,normalized growth,"S. cerevisiae deletion strains, locus YOR061W, strain CKA2, stronger effect = lower value",0.749
same,normalized growth,"S. cerevisiae deletion strains, locus YOR119C, strain RIO1, stronger effect = lower value",0.925
same,normalized growth,"S. cerevisiae deletion strains, locus YOR231W, strain MKK1, stronger effect = lower value",0.888
same,normalized growth,"S. cerevisiae deletion strains, locus YOR329C, strain SCD5, stronger effect = lower value",0.948
same,normalized growth,"S. cerevisiae deletion strains, locus YPL031C, strain PHO85, stronger effect = lower value",0.841
same,normalized growth,"S. cerevisiae deletion strains, locus YPL153C, strain RAD53, stronger effect = lower value",0.84
same,normalized growth,"S. cerevisiae deletion strains, locus YPL204W, strain HRR25, stronger effect = lower value",0.801
same,normalized growth,"S. cerevisiae deletion strains, locus YPL209C, strain IPL1, stronger effect = lower value",0.945
same,normalized growth,"S. cerevisiae deletion strains, locus YPL256C, strain CLN2, stronger effect = lower value",0.871
same,normalized growth,"S. cerevisiae deletion strains, locus YPR025C, strain CCL1, stronger effect = lower value",0.951
same,normalized growth,"S. cerevisiae deletion strains, locus YPR106W, strain ISR1, stronger effect = lower value",0.971
same,normalized growth,"S. cerevisiae deletion strains, locus YPR111W, strain DBF20, stronger effect = lower value",0.96
same,normalized growth,"S. cerevisiae deletion strains, strain NNK1, stronger effect = lower value",0.964
same,normalized growth,"S. cerevisiae deletion strains, strain TSCII, stronger effect = lower value",0.942
O=C(NNC(=O)c1ccc[nH]1)Nc1cc(Cl)cc(Cl)c1,normalized growth,"S. cerevisiae deletion strains, locus YAL013W, strain DEP1, stronger effect = lower value",1.01
same,normalized growth,"S. cerevisiae deletion strains, locus YBR229C, strain ROT2, stronger effect = lower value",1
same,normalized growth,[1],0.991
same,normalized growth,"S. cerevisiae deletion strains, locus YDR150W, strain NUM1, stronger effect = lower value",0.994
same,normalized growth,"S. cerevisiae deletion strains, locus YEL061C, strain CIN8, stronger effect = lower value",0.996
same,normalized growth,"S. cerevisiae deletion strains, locus YGR078C, strain PAC10, stronger effect = lower value",1
same,normalized growth,"S. cerevisiae deletion strains, locus YGR229C, strain SMI1, stronger effect = lower value",1.02
same,normalized growth,[2],1.07
same,normalized growth,"S. cerevisiae deletion strains, locus YHR087W, strain rtc3, stronger effect = lower value",1.02
same,normalized growth,"S. cerevisiae deletion strains, locus YJR043C, strain POL32, stronger effect = lower value",1.01
same,normalized growth,"S. cerevisiae deletion strains, locus YJR075W, strain HOC1, stronger effect = lower value",1.01
same,normalized growth,"S. cerevisiae deletion strains, locus YKL190W, strain CNB1, stronger effect = lower value",1.01
same,normalized growth,"S. cerevisiae deletion strains, locus YLR039C, strain RIC1, stronger effect = lower value",1.05
same,normalized growth,"S. cerevisiae deletion strains, locus YLR058C, strain SHM2 (second series), stronger effect = lower value",1.01
same,normalized growth,"S. cerevisiae deletion strains, locus YLR085C, strain ARP6, stronger effect = lower value",1.04
same,normalized growth,"S. cerevisiae deletion strains, locus YLR262C, strain YPT6, stronger effect = lower value",1.03
same,normalized growth,"S. cerevisiae deletion strains, locus YML094W, strain GIM5, stronger effect = lower value",0.992
same,normalized growth,"S. cerevisiae deletion strains, locus YMR219W, strain ESC1, stronger effect = lower value",1
same,normalized growth,"S. cerevisiae deletion strains, locus YMR263W, strain SAP30, stronger effect = lower value",1.02
same,normalized growth,"S. cerevisiae deletion strains, locus YNL128W, strain TEP1, stronger effect = lower value",1.03
same,normalized growth,"S. cerevisiae deletion strains, locus YNL153C, strain GIM3, stronger effect = lower value",0.988
same,normalized growth,"S. cerevisiae deletion strains, locus YNL298W, strain CLA4 (second series), stronger effect = lower value",1.05
same,normalized growth,"S. cerevisiae deletion strains, locus YNL322C, strain KRE1, stronger effect = lower value",0.996
same,normalized growth,"S. cerevisiae deletion strains, locus YNR030W, strain Alg12, stronger effect = lower value",1.01
same,normalized growth,"S. cerevisiae deletion strains, locus YOL006C, strain TOP1, stronger effect = lower value",1.08
same,normalized growth,"S. cerevisiae deletion strains, locus YPL055C, strain LGE1, stronger effect = lower value",1.02
same,normalized growth,"S. cerevisiae deletion strains, locus YPL241C, strain CIN2, stronger effect = lower value",0.922
same,normalized growth,"S. cerevisiae deletion strains, locus YPR135W, strain CTF4, stronger effect = lower value",1
same,normalized growth,"S. cerevisiae strains, strain wild type, stronger effect = lower value",1.02
